The values that follow come from PubChem BioAssay AID588726 (The Scripps Research Institute Molecular Screening Center, 2011).

Among all 360,000 compounds or so, about 8,200 (2.3%) were called active. What follows is part of a selection rich in actives, with near analogues and random picks from the rest. A number with no mark means an inactive call. Cut-off read from the data, not from the text of the source: active = inhibition above about 27%; inactive = the rest.

The target in the experiment is Fructose-bisphosphate aldolase (Mycobacterium tuberculosis (strain ATCC 25618 / H37Rv)) (UniProt P9WQA3). In words: M. tuberculosis aldolase activity blockers – biochemical, fluorescence, strain H37Rv, primary screen (AID 588726).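 Note: 0% = vehicle and 100% = reference inhibitor.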 The settings on record: purified M. tuberculosis FBA, fluorescence read-out, at 1 µM, stronger effect = higher value.
Sequence of Fructose-bisphosphate aldolase (Mycobacterium tuberculosis (strain ATCC 25618 / H37Rv)) (P9WQA3 whole entry, looked up): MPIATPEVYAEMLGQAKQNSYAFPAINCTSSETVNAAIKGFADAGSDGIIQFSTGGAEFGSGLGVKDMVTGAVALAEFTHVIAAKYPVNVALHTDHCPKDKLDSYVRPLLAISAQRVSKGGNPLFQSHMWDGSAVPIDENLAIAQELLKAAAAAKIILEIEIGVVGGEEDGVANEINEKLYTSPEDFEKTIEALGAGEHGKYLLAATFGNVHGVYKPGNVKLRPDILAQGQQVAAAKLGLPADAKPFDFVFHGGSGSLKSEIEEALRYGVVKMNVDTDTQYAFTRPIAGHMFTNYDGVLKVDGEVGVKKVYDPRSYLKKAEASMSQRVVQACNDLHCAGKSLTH
Broadly, the inhibition is the drop in the measured response relative to a control, in per cent. Regarding `Cc1ccc(-n2cc(CN(C)Cc3nccn3C)c(-c3cccc(C)c3)n2)cc1`, the inhibition was -2.31%.

Regarding `Cc1cc(-c2cccs2)nc(-n2cccc2)n1`, the inhibition is 2.52%.

As for `COCc1c(C(=O)OCc2c(C)noc2C)oc2ccccc12`, the inhibition is 5.69%.

For `CCOc1c2ccc(C(=O)NCc3ccc4c(c3)OCO4)cc2nn1C`, the inhibition was 50.2% (active).

Take `CCOc1cc(-c2noc(CCC(=O)N3CCOCC3)n2)ccc1OC`: the inhibition was 1.37%.

As for `CC(=O)Oc1c(C(=O)c2nnc(C)o2)c(=O)n(Cc2ccccc2)c2ccccc12`, the inhibition is 8.77%.

As to `CC(c1nnc(SCC(=O)Nc2sccc2C#N)n1-c1ccc(Cl)cc1)N(C)C` (stereo unspecified), the inhibition was -0.06%.

Take `CCCN(C(=O)COC(=O)CNS(=O)(=O)c1ccc(NC(C)=O)cc1)C1CCS(=O)(=O)C1` (stereo unspecified): the inhibition is 1.9%.

Consider `COC(=O)c1c(NC(=O)CN2C(=O)NC(CCc3ccccc3)C2=O)sc2c1CCCCC2` (stereo unspecified), for which the inhibition is -0.99%.

Turning to `COc1ccc(CCN(Cc2cc3cccc(C)c3[nH]c2=O)C(=O)N2CCCC2)cc1OC`, the inhibition was 0.64%.

In the case of `Cc1ccccc1-c1csc(C(O)c2cccc(Cl)c2)n1` (stereo unspecified), the inhibition is -4.41%.

On to `CCc1cc(=O)oc2c(C)c(OCC(=O)NCCN3CCOCC3)ccc12`, for which the inhibition was 18%.

Take `CC(=O)N1N=C(c2ccncc2)OC1(Cc1ccccc1)Cc1ccccc1`: the inhibition is 46.8% (active).

For `CC(=O)Nc1ccc(S(=O)(=O)Nc2ccc(-c3ccc4nnc(C)n4n3)cc2)cc1`, the inhibition is -1.85%.

`CNS(=O)(=O)c1cccc(C(=O)NC2CCCc3ccccc32)c1` (stereo unspecified): the inhibition is 5.34%.

As for `COc1ccc(C(=O)NC2CCN(C(=O)Nc3ccc(F)cc3)CC2)cc1`, the inhibition is -0.69%.

On to `COc1ccc2ccn(C)c2c1`, for which the inhibition is 0%.

With `CCCSc1ncccc1C(=O)O`, the inhibition was 0.16%.

As to `COc1cccc2cc(C(=O)N3CCN(C(=O)c4ccccc4)CC3)c(=O)oc12`, the inhibition was -2.27%.

Turning to `COc1ccc(C(=O)/C=C/Nc2ccccn2)cc1`, the inhibition was 4.41%.

`CCCCCCc1cc2cc(-c3nnc(-c4ccccc4)o3)c(=O)oc2cc1O`: the inhibition is 4.92%.

As for `COc1c(O)cccc1-c1nnn(CCC(=O)OCC(=O)c2ccccc2)n1`, the inhibition is 0.78%.

Take `COc1ccc(CCNC(=O)c2cc3sccc3n2C)cc1OC`: the inhibition is 6.99%.

Take `CC(C)n1c(-c2cccs2)nc2ccccc21`: the inhibition is 32.3% (active).

On to `CN(C(=O)CSc1nnnn1-c1ccccc1)C1CCCCC1`, for which the inhibition is 5.06%.

`COc1ccc(CCNC(=O)/C(C#N)=C2\N=C(NC(=O)c3cccs3)c3ccccc32)cc1`: the inhibition was -0.53%.

Regarding `CC(=O)c1ccc(N2CCN(CC(O)c3ccccc3)CC2)cc1` (stereo unspecified), the inhibition was -0.54%.

In the case of `CCCn1nc(NS(=O)(=O)c2ccc(F)cc2)c2cc3ccccc3nc21`, the inhibition was 1.96%.

With `N#CC1(C#N)C(C(=O)C23CC4CC(CC(C4)C2)C3)C12CCOCC2` (stereo unspecified), the inhibition is 1.25%.

As for `N#Cc1c(N)n(CCOC(=O)c2ccc(Cl)cc2)c2nc3ccccc3nc12`, the inhibition was 69.1% (active).

As for `CCOc1ccc(NC(=O)c2ccc(NC(=O)C3CCCO3)cc2)cc1` (stereo unspecified), the inhibition was 0.48%.

On to `O=C(NCCCN1CCCC1=O)C(=O)NCC1OCCN1S(=O)(=O)c1ccc(Br)cc1` (stereo unspecified), for which the inhibition was 6.34%.

As for `O=C(NCCc1ccccc1)C(=O)NCC1OCCN1S(=O)(=O)c1cccs1` (stereo unspecified), the inhibition is 0.89%.

For `Oc1ccc(Br)cc1C=Nc1ccc2[nH]ncc2c1`, the inhibition is 39.7% (active).

Regarding `CC(=O)C1=C(O)C(=O)N(c2ccc(S(N)(=O)=O)cc2)C1c1ccccc1F` (stereo unspecified), the inhibition was 12.8%.

In the case of `COC(=O)c1ccc(C)c(NC(=O)Cn2c(C)csc2=O)c1`, the inhibition is -1.21%.

For the compound `Cc1cc(=O)[nH]c(SCc2ccc(Cl)cc2)n1`, the inhibition is 0.44%.

For the compound `CC(C)C1CCN(C(=O)C2CCC(=O)N(C3CCCCCC3)C2)CC1` (stereo unspecified), the inhibition is -1.51%.

Regarding `CC(Oc1ccc(F)cc1)C(=O)N1CCN(c2ncccn2)CC1` (stereo unspecified), the inhibition is 1.68%.

As for `O=C1NCC(Nc2ccccc2)C(=O)N1` (stereo unspecified), the inhibition was -2.44%.

`CN(CCOc1ccccc1)C(=O)c1cc(COc2c(F)cccc2F)on1`: the inhibition was -3.64%.

As for `CCOC(=O)C=Cc1ccc(C(=O)OCC)[nH]1`, the inhibition is -4.99%.

For `CCC1CCCCN1C(=O)CSc1nc2c(c(=O)n1C)SC(C)C2` (stereo unspecified), the inhibition is -1.89%.

`N#Cc1nc(-c2ccc(OCc3ccccc3)cc2)oc1NCCCN1CCOCC1`: the inhibition was 92.7% (active).

Regarding `N#CC1(Nc2ccc3c4c(cccc24)CC3)CCCCC1`, the inhibition is 48% (active).

For the compound `COc1ccccc1CNC(=O)C1CCN(c2nc3ccccc3o2)CC1`, the inhibition was 0.23%.

For `c1cnc(NC2C3CC4CC(C3)CC2C4)nc1` (stereo unspecified), the inhibition was 1.67%.

Turning to `Cc1cccc(-c2cnc(C(O)c3cc(C)cc(C)c3)[nH]2)c1` (stereo unspecified), the inhibition was -2%.

As to `CSc1ncccc1C(=O)OCc1ccc(Br)cc1`, the inhibition is 2.13%.

As to `Cc1ccccc1CCN(CC(=O)NC1CCCCC1)C(=O)c1csnn1`, the inhibition is -2.02%.

Turning to `COc1ccc(-c2csc3nc(-c4ccccc4F)oc(=O)c23)cc1OC`, the inhibition is 2.27%.

In the case of `Cc1cc(S(=O)(=O)c2cc3ccc(O)c(C)c3oc2=O)ccc1F`, the inhibition is 72.4% (active).

Consider `O=C(CC(n1cncn1)C(Cl)(Cl)Cl)c1ccc([N+](=O)[O-])cc1` (stereo unspecified), for which the inhibition is 5.32%.

For the compound `O=C(CN1CCN(S(=O)(=O)/C=C/c2ccccc2)CC1)NC(=O)NCc1ccco1`, the inhibition was -1.09%.

On to `CC(=O)Nc1ccc(S(=O)(=O)NCCC(=O)N2CCN(c3ccccc3Cl)CC2)cc1`, for which the inhibition is 3.53%.

`O=C(COC(=O)c1ccc(Cl)nc1)NCc1ccc2c(c1)OCO2`: the inhibition was -2.36%.

Regarding `Cc1ccccc1NC(=O)COc1cccc2c1CCNC2=O`, the inhibition is 0.77%.

For `Cc1ccc2c(C)c(C(=O)N3CCC(N4CCC(C(=O)NC5CC5)CC4)CC3)oc2c1`, the inhibition is 1.31%.

With `CCSC1(SCC)N=C(N)C2(C#N)C(c3ccccc3)NC(C)=CC12C#N` (stereo unspecified), the inhibition was 4.9%.

As to `Cc1cc(C(=O)N2CCC(C(=O)O)CC2)c(C(F)(F)F)o1`, the inhibition was -0.52%.

On to `CCN(CC)c1ncnc2c1ncn2[C@H]1CN(Cc2cccs2)C[C@@H](CO)O1`, for which the inhibition is 1.17%.

Regarding `CCCc1nc2sc3c(c2c(=O)n1NC(=O)CCCl)CCCC3`, the inhibition was -0.17%.

Turning to `CCO[C@@H]1OC(C(=O)NC2CC2)=C[C@H](C)[C@H]1CCCO`, the inhibition was -0.48%.

For the compound `COc1ccc(Cl)cc1NC(=O)c1cccc(N2C(=O)C3CC=CCC3C2=O)c1` (stereo unspecified), the inhibition was -2.03%.

Take `CCOc1cc(/C=N/NC(=O)c2ccc(CSc3nncn3C)cc2)ccc1OCC(=O)N1CCOCC1`: the inhibition was -1.98%.

Consider `O=C(CCC1CCN(C(=O)c2cccc(Cl)c2F)CC1)Nc1ccccc1`, for which the inhibition was -0.26%.

Consider `Cc1cccc(C)c1NC(=O)C1CCCN1C(=O)OC(C)(C)C` (stereo unspecified), for which the inhibition is -0.82%.

For the compound `O=C(CN1CCN(C(=O)C2CCCO2)CC1)Nc1c(Cl)cccc1Cl` (stereo unspecified), the inhibition was -2.38%.

Regarding `CCC(C)(C)NC(=O)C(c1cccc(OC)c1OC)N(CC(C)C)C(=O)CCC(=O)Nc1cc(C)on1` (stereo unspecified), the inhibition was -1.74%.

For the compound `CS(=O)(=O)N(CC(=O)N1CCOCC1)c1ccc2c3c(cccc13)CC2`, the inhibition was 9.05%.

In the case of `CCOC(=O)C1CCCN(C(=O)CSc2nnc3nc(C)cc(C)n23)C1` (stereo unspecified), the inhibition is 7.69%.

As for `CCOc1ccc(C2C3=C(CCCC3=O)N(CC(=O)O)C3=C2C(=O)CCC3)cc1`, the inhibition was 39.2% (active).

In the case of `COc1cc(CCN=Cc2ccccc2O)c([N+](=O)[O-])cc1OC`, the inhibition is 1.91%.

Regarding `CCc1ccc(C(=O)NN=C2CCCCCC2)s1`, the inhibition was 2.93%.

`O=C(CC[C@H]1O[C@@H](n2ccc(=O)[nH]c2=O)[C@H](O)[C@@H]1O)N[C@H](Cc1ccccc1)C(=O)NCc1ccco1`: the inhibition was 1.72%.

With `COc1ccc(NC(=O)CSc2ncnc3[nH]ncc23)cc1`, the inhibition was 1.84%.

With `CCS(=O)(=O)Nc1ccc(C2=NN(S(=O)(=O)c3ccc(F)cc3)C(c3ccco3)C2)cc1` (stereo unspecified), the inhibition is -0.61%.

Turning to `Cc1ccc(NC(=O)CN(C)C(=O)COC(=O)c2nccnc2N)cc1`, the inhibition is 88.8% (active).

Consider `CSc1ncnc2c1ncn2CC(=O)C1CCC2C3CCC4=CC(=O)CCC4(C)C3CCC12C` (stereo unspecified), for which the inhibition is -0.85%.

Regarding `COc1ccc(C(=O)CN2C(=O)NC3(CCc4ccccc43)C2=O)c(OC)c1` (stereo unspecified), the inhibition was 1.92%.

For `COc1ccccc1N(CC(=O)NC1CCCC1)C(=O)C1(C)CC(=O)N=C2C=CC(C)=CN21` (stereo unspecified), the inhibition was 123% (active).

As to `O=C(CN1CCC(O)(c2cccc(C(F)(F)F)c2)CC1)NCCc1ccccc1`, the inhibition was -2.53%.

Turning to `Nc1nc2n(n1)C(c1ccco1)CC(c1ccc(Cl)c(Cl)c1)N2` (stereo unspecified), the inhibition was 30.1% (active).

Regarding `CN(C)C(=O)c1cccn(Cc2cccc(C(F)(F)F)c2)c1=O`, the inhibition was 0.45%.

`C=CCOc1cccc(C2NC(=O)c3ccccc3O2)c1` (stereo unspecified): the inhibition is 5.49%.

Take `CCCc1cc(=O)[nH]c(SCC(=O)N2CCN(S(=O)(=O)c3ccc(C)cc3C)CC2)n1`: the inhibition is -1.1%.

For the compound `NC(=O)CSc1nnc(-c2cccc(S(=O)(=O)N3CCOCC3)c2)o1`, the inhibition was -1.59%.

Take `CCCc1cc(=S)n2c([nH]c3ccccc32)c1C#N`: the inhibition is 14.3%.

Turning to `COc1ccc(CCNC(=O)C(=O)Nc2ccc3nc4n(c(=O)c3c2)CCCCC4)cc1OC`, the inhibition was -5.38%.

As for `CC1CCCN(c2ccc(C(=O)NCCc3ccccc3)cn2)C1` (stereo unspecified), the inhibition is 2.27%.

Regarding `CCOC(=O)C1CCN(C(=O)Cn2cc(C#N)c3ccccc32)CC1`, the inhibition is 1%.

In the case of `O=C(NCC1CCCO1)c1cc2c([nH]c3ccccc32)c(-c2ccc(F)cc2)n1` (stereo unspecified), the inhibition is 14%.

As for `CCOc1ccccc1C1CC(c2ccccc2)Nc2nc(N)nn21` (stereo unspecified), the inhibition is 35.6% (active).

As to `O=C(COC(=O)c1ccc2ncsc2c1)Nc1ccc(Cl)cc1`, the inhibition was 0.06%.

For the compound `Cc1ccccc1CN1CCNC(=O)C1CC(=O)NCCC1=CCCCC1` (stereo unspecified), the inhibition was 2.98%.

For the compound `O=C(NC1CCN(Cc2ccccc2)CC1)c1ccc(Oc2cc(Cl)cc(Cl)c2)o1`, the inhibition is 1.42%.
